# HT1080 IDH1KD tx – HT-1080 IDH1 knockdown cell toxicity (counter line); HT-1080 IDH1 knockdown viability, ATP luminescence, 48 h; Potency, µM (doses to about 46.1 µM), hits mostly cytotoxic; 2% of 360,000 active; AID 686971
#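 In this qHTS, HT-1080 cells depleted of IDH1 are exposed for 48 h at 37 °C to compound titrations. Toxicity is scored from CellTiter-Glo luminescence, with DMSO as full viability and medium alone as none.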
# KB-3-1 cytotox – KB-3-1 parental cell cytotoxicity; 1.4% of 400,000 active; KB-3-1 viability, CellTiter-Glo ATP luminescence, 72 h; Potency, µM (titrated, usually from 46.1 µM), most hits filed as cytotoxic; also: nearly all actives have a fitted effect of over 60% in size
#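 Multi-concentration cytotoxicity screen in KB-3-1 cells grown in DMEM lacking phenol red with 10% FBS. After 72 h at 37 °C with compound, ATP-dependent luminescence was recorded.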
# SW480 rerep – induces DNA re-replication in SW480 colon adenocarcinoma cells; SW480 DNA re-replication, Hoechst DNA content imaging, 48 h; Potency, µM (top dose mostly 46.1 µM), most hits filed as activators; 1.8% of 340,000 active; also: nearly all actives have a fitted effect of over 55% in size
#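 SW480 cells exposed to compounds for 48 hr at 37 C, 5% CO2, then Hoechst-stained 40 min. Nuclear DNA content imaged by fluorescence scanning (405 nm excitation, 500-530 nm emission); re-replication scored as increased high-intensity nuclei.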
# HT1080-NT tox – kills 2HG-producing HT-1080-NT fibrosarcoma cells | HT-1080-NT fibrosarcoma viability, CellTiter-Glo ATP luminescence, 48 h | Potency, µM (top dose mostly 46.1 µM), most hits filed as cytotoxic | 1.6% of 360,000 active | AID 686970;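 also: NT is the 2HG producing partner of a matched IDH1 knockdown line; nearly all actives have a fitted effect of over 55% in size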
#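 Read-out is CellTiter-Glo luminescence after 10 minutes at room temperature, following 48 hours' compound treatment of HT-1080-NT cells (750 cells/well, RPMI, 5% FBS, 37 degrees C).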
# KB-V1 MDR tox – kills drug-selected multidrug resistant KB-V1 cells. Potency, µM (top dose mostly 46.1 µM), usual class: cytotoxic. 3.4% of 400,000 active. AID 1347076. KB-V1 MDR cells viability, CellTiter-Glo, 72 h; also: nearly all actives have a fitted effect of over 60% in size
#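 Following 72 h at 37 degrees C with compound, KB-V1 cell viability was read by CellTiter-Glo luminescence, medium being phenol-red-free DMEM plus 10% FBS; concentration-response parameters came from normalized, curve-fitted qHTS data.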
# MCF10A rerep – DNA re-replication induction in MCF 10a cells. MCF 10A DNA re-replication, Hoechst nuclear intensity, 48 h. Potency, µM (series often up to 46.1 µM), hits mostly activators. 2.9% of 350,000 active. AID 624296; also: nearly all actives have a fitted effect of over 50% in size
# Hits are given with their value; – = inactive; ? = inconclusive; · = no result given; [ ] = remark or other dose. An excerpt weighted towards active compounds, which were near 7.9% of everything screened. Calls follow the shape of the dose curve; as a rule, active = well fitted curve in the direction sought with a large enough effect; inconclusive = small, poorly fitted or top-dose-only effect, or another doubt; inactive = no such curve, though single readings can be large; an effect the other way counts as inactive or inconclusive.
SMILES,HT1080 IDH1KD tx,KB-3-1 cytotox,SW480 rerep,HT1080-NT tox,KB-V1 MDR tox,MCF10A rerep
Cc1onc(-c2ccccc2Cl)c1C(=O)N1CCC(Cc2ccccc2)CC1,18.4µM,?,–,–,–,?
Cc1ccccc1-c1nc2ccccc2c(=O)o1,–,–,·,–,–,·
CC(=O)Nc1cccc(-c2ccnc3c2CC(C)(C(=O)Nc2ccc4c(c2)OCO4)O3)c1 (stereo not given),?,2.3µM,·,?,8.2µM,·
CC(=O)Nc1cccc(NC(=O)CSc2nc(C)c(C)c(C)c2C#N)c1,–,–,–,–,?,–
O=c1nc(-c2ccccc2Cl)c2cc(F)ccc2[nH]1,–,–,–,–,–,–
O=C(/C=C/c1cccc(Cl)c1)c1ccc([N+](=O)[O-])o1,?,?,1.5µM,?,–,2.3µM
Cc1ccc(-n2ncc3c(Nc4c(C)n(C)n(-c5ccccc5)c4=O)ncnc32)c(C)c1,–,–,–,–,?,–
CCCCc1nc2ccccc2c(=O)n1NC(=O)c1c(O)c2c(n(CC(C)C)c1=O)CCCC2,–,4.61µM,–,–,2.59µM,–
CC1=C(C(=O)Nc2ccccc2)C(c2cccs2)n2nc(SCc3ccccc3F)nc2N1 (stereo not given),·,–,·,·,–,·
Cc1cccc(N(C(=O)CNC(=O)c2ccco2)C(C(=O)NC2CCCCC2)c2cccnc2)c1 (stereo not given),–,–,–,–,–,–
O=CNc1ccc2c3c(cccc13)-c1ccccc1-2,–,–,2.3µM,–,?,?
N#C/C(=C\c1ccc(-c2ccccc2C(=O)O)o1)c1nc2ccccc2[nH]1,–,–,?,–,?,?
O=C(NCCc1ccccc1F)C1CC(=O)N(c2ccccc2)C1 (stereo not given),–,–,–,–,–,–
NC(=O)c1ccccc1NC(=S)NC(=O)c1ccc(Br)o1,–,?,–,–,?,–
O=C(Nc1nnc(C2CC2)s1)C1Cc2ccccc2CN1S(=O)(=O)c1ccccc1F (stereo not given),12.6µM,–,?,?,?,–
Cc1ccc(C(=O)/C=C/c2cn(CN3CCN(C)CC3)c3ccccc23)cc1,?,–,18µM,?,–,18µM
NC(=O)c1ccccc1NC(=O)/C=C/c1cccc(Cl)c1,–,–,–,–,–,–
CN1CCN(c2ccccc2NC(=O)c2ccc([N+](=O)[O-])o2)CC1,–,·,2.31µM,–,·,14.6µM
O=C(Cc1ccc(F)cc1)Nc1cccc(-c2cn3c(n2)SCC3)c1,–,–,–,–,18.4µM,–
CCNc1nc(C)c2cc(Br)c(=O)n(CC)c2n1,2.1µM,?,–,2.9µM,6.5µM,?
COC(=O)c1ccc(C(C(=O)NC2CCCCC2)N(CCc2ccccc2)C(=O)Cc2cccs2)cc1 (stereo not given),–,–,–,–,–,–
CCOc1cc(C(=O)Nc2ccc3nc(N4CCN(C)CC4)cc(C)c3c2)cc(OCC)c1OCC,·,–,·,·,–,·
COc1ccc(CN(C(=O)c2snc(C(N)=O)c2N)C(C(=O)NC(C)(C)C)c2ccco2)cc1 (stereo not given),–,–,–,–,–,–
CC1CCCCN1S(=O)(=O)c1ccc(C(=O)Nc2nnc(-c3ccccc3Cl)o2)cc1 (stereo not given),8.2µM,?,–,?,16µM,?
CC(C)(C)c1cc(CCC(=O)NNC(=S)NC(=O)c2ccccc2)cc(C(C)(C)C)c1O,?,?,?,14.6µM,?,?
SMILES,HT1080 IDH1KD tx,KB-3-1 cytotox,SW480 rerep,HT1080-NT tox,KB-V1 MDR tox,MCF10A rerep
COc1cccc(CNC(=O)c2ccc3c(c2)N(C)CCS3)c1OC,–,–,–,–,–,–
C[C@H](O)[C@@H]1CN2CCc3c([nH]c4ccccc34)[C@@H]2C[C@@H]1N(C)C(=O)Nc1ccccc1,–,–,·,–,–,·
Cc1ccc(NC(=S)NCc2ccccc2)c(C)c1,–,–,–[9.22 µM],–,–,–
CCOC(=O)C(NC(=O)c1ccccc1Cl)(Nc1ccc(C)c(C)c1)C(F)(F)F (stereo not given),–,–,4.1µM,–,?,–
CC(=O)C[C@@H](O)CC(=O)[C@@H]1OC(=O)[C@@H](C)C/C=C\Cc2ccccc21,–,–,?,–,–,–
OC(Cc1ccccc1)c1ncc(-c2ccc(Cl)cc2)[nH]1 (stereo not given),?,?,·,?,12µM,·
CC(=O)OC[C@H]1O[C@@H](n2ncc(=O)[nH]c2=O)[C@H](OC(C)=O)[C@@H]1OC(C)=O,?,3.3µM,?,–,8.2µM,–
Cc1occc1C(=O)O/N=C(\N)c1ccccc1,?,–,–,?,?,–
CC(=O)c1c(C)[nH]c(C(=O)CSc2nnc(N)s2)c1C,–,–,–,–,–,–
COC1(OC)C(/C=C/c2ccc(Cl)cc2)C(C#N)(C#N)C1(OC)OC (stereo not given),21µM,?,?,–,?,6.5µM
CCOC(=O)COn1c(=O)c(=O)n(OC)c2ccccc21,–,–,–[9.22 µM],–,–,–
c1ccc2c(c1)CC(N1CCCCC1)c1ccccc1N2 (stereo not given),–,–,–,–,–,–
Cc1cc(/C=C(/C#N)C(=O)Nc2ccccc2)c(C)n1-c1cccnc1,–,–,–[9.22 µM],–,–,–
CCNS(=O)(=O)c1ccc(S(=O)(=O)N(Cc2ccccn2)C2CCCCC2)cc1,–,–,–,–,?,–
CCOC(=O)/C(=C\c1ccc(OC(F)F)cc1)C1=Nn2c(nnc2-c2ccc(Cl)cc2)SC1,3.7µM,?,16µM,5.8µM,–,5.2µM
COc1ccc(C(=O)NCc2ccc3c(c2)OCO3)cc1S(=O)(=O)N(C)Cc1ccccc1,–,–,–,–,9.2µM,–
COc1ccc(C(=O)c2c(-c3ccc(OC)cc3)oc3ccccc23)cc1,–,–,–,–,–,?
CC1=CC(C)[C@H](/C=N/n2c(=O)[nH]c3c([nH]c4ccc(C)cc43)c2=O)C(C)C1 (stereo not given in full),–,?,?,–,–,9.2µM
Cc1ccc2c(c1)c1c(n2CC(O)CNC2CCCC2)CCCC1 (stereo not given),–,?,?,?,21µM,?
CN1CCCN(S(=O)(=O)c2ccccc2)c2nc3ccccc3nc21,–,–,–,–,–,?
Cc1ccccc1N1C(=O)[C@@H]2Cc3ccccc3CN2C1=O,–,–,–,–,16µM,–

# Bioassay records from PubChem BioAssay.
